Pf Dd2 inh – P. falciparum Dd2 growth inhibitors, primary screen, SYBR Green fluorescence, single dose replicates | 72 h; hits give low values | activity change, % at 10 µM | 94,000 compounds, 2.3% hits; in the data active = activity change below about -80%; inconclusive = no clear call, values can overlap the other calls
C diff growth – C. difficile growth inhibitors, primary screen, HTS; Clostridium difficile clinical isolate growth, OD600, 24 h; hits give low values; growth activity, negative = inhibition, % at 16 µg/mL (by protocol); 86,000 compounds, 0.25% hits;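 active = mean growth activity at or below -80% and every replicate also at or below -80%; inconclusive = mean at or below -80% but some replicate above -80%; inactive = mean growth activity above -80%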;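 also: 0% = DMSO wells and -100% = levofloxacin 16 µg/mL wells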
T cruzi growth-1 – T. cruzi intracellular proliferation inhibitors, primary screen, cell-based, beta-gal Tulahuen parasites, NIH3T3 host, luminescence | inhibition, % at 8.34 µM | T. cruzi beta-gal in NIH3T3, GalScreen luminescence, 90 h | 77,000 compounds, 5.9% hits | AID 624255, 2012;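 active = mean inhibition above about 93%, with at least 55% of replicates each passing it, limit read from the data, passing the limit was not always enough; inconclusive = only one of those two conditions holds; inactive = neither condition holds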
T cruzi growth-2 – T. cruzi intracellular proliferation inhibitors, confirmation, cell-based, NIH3T3 host, beta-gal parasite, luminescence, cherry-pick. shares compounds with T cruzi growth-1. 5,600 compounds, 72% hits. T. cruzi beta-gal in NIH3T3, GalScreen luminescence, 90 h. inhibition, % at 8.35 µM;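 active = mean replicate inhibition above about 95% and at least 55% of replicates individually reaching it, limit read from the data; inconclusive = only one of the two criteria is met; inactive = neither criterion is met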
T cruzi growth-3 – inhibitors of intracellular T. cruzi replication, confirmation, NIH3T3 host cells, beta-gal parasites, cherry-pick, set 2 | T. cruzi beta-gal in NIH3T3, GalScreen luminescence, 90 h | inhibition, % at 2.09 µM | shares compounds with T cruzi growth-1 | AID 651740, 2012 | 5,600 compounds, 21% hits;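 active = mean inhibition above about 95%, with at least 55% of replicates also reaching it, limit read from the data; inconclusive = meets just one of the two conditions; inactive = meets neither condition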;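 also: plate controls were neutral control median for no effect and positive control median for full effect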
3T3 cytotox – cytotoxicity in mouse NIH/3T3 fibroblasts, confirmation, cytotoxicity control for T. cruzi proliferation inhibitor project, cell-based, cherry-pick, single point; shares compounds with T cruzi growth-1; NIH/3T3 viability, CellTiter-Glo ATP luminescence, 90 h; cytotoxicity (signal decrease), % at 8.35 µM; 5,600 compounds, 14% hits;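 active = mean signal decrease across replicates above about 35% based on untreated-well scatter, with enough replicates individually passing, limit read from the data; inconclusive = no rule stated though some were filed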;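 also: 0% = median of neutral control wells and 100% = median of positive control wells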
NIH3T3 tox 2 – NIH/3T3 fibroblast cytotoxicity, confirmation, cytotoxicity control, cell-based, cherry-pick, single point, set 2 | inhibition, % at 24.9 µM | shares compounds with T cruzi growth-1 | NIH/3T3 viability, CellTiter-Glo ATP luminescence, 90 h | 5,600 compounds, 56% hits;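 active = mean loss of cell viability signal at or above a set limit, and enough replicates individually reaching it; inconclusive = meets only the mean limit or only the replicate share; inactive = meets neither condition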;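 also: 0% = median of neutral control wells and 100% = median of positive control wells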
Starred values were filed as active, the others as inactive; ? = inconclusive; nt = not tested or not shown. Hits are enriched below; roughly 6.7% of the tested compounds scored in any of these assays.

SMILES | Pf Dd2 inh | C diff growth | T cruzi growth-1 | T cruzi growth-2 | T cruzi growth-3 | 3T3 cytotox | NIH3T3 tox 2
C[C@H]1CCCCO[C@H](CN(C)CC2CCCCC2)[C@@H](C)CN([C@@H](C)CO)C(=O)c2cc(NS(=O)(=O)c3cn(C)cn3)ccc2O1 | 21 | 0 | 10 | nt | nt | nt | nt
C[C@@H]1CCCCO[C@H](CN(C)C(=O)CCC(F)(F)F)[C@H](C)CN([C@@H](C)CO)C(=O)c2cc(NS(C)(=O)=O)ccc2O1 | -20 | -3 | 21 | nt | nt | nt | nt
Cc1cc(C(=O)Nc2cccc3c2O[C@@H](CN(C)C(=O)Nc2c(C)noc2C)[C@@H](C)CN([C@@H](C)CO)C3=O)n(C)n1 | 77 | nt | -34 | nt | nt | nt | nt
C[C@H](CO)N1C[C@H](C)[C@@H](CN(C)S(=O)(=O)c2ccc(Cl)cc2)Oc2c(NC(=O)CCCCCC(=O)Nc3ccccc3N)cccc2C1=O | ? | -9 | 103* | 109* | 88 | -5 | 2
CCc1cnc(N2[C@@H](C#N)[C@H](c3ccc(C4=CCCCC4)cc3)[C@@H]2CO)s1 | 17 | -14 | 88 | nt | nt | nt | nt
CC(C)C#Cc1ccc([C@@H]2[C@H](CO)N3CCCCN(C(=O)c4ccc(F)cc4)C[C@@H]23)cc1 | -35 | -1 | 47 | nt | nt | nt | nt
COCC(=O)Nc1ccc2c(c1)[C@H]1C[C@@H](CC(=O)NCc3ccc(-c4ccccc4)cc3)O[C@@H](CO)[C@H]1O2 | -20 | -12 | 36 | nt | nt | nt | nt
CN(C)CC#Cc1cccc(-c2nc(C(=O)NCc3ccc4c(c3)OCO4)cc3c2[C@@H](CCO)N(S(=O)C(C)(C)C)C3)c1 (some centres undefined) | nt | 3 | 112* | 110* | 108* | 6 | 21
C[C@@H]1CCCCO[C@H](CN(C)Cc2ccc(C(F)(F)F)cc2)[C@@H](C)CN([C@H](C)CO)C(=O)c2cc(NC(=O)c3ccccc3)ccc2O1 | -37 | 12 | 93 | nt | nt | nt | nt
C[C@H]1CN([C@@H](C)CO)C(=O)c2cc(C#Cc3ccccn3)cnc2O[C@@H]1CN(C)Cc1cncnc1 | 22 | 0 | 111* | 108* | 23 | -12 | 5
COCCNC(=O)C[C@@H]1C[C@H]2c3cc(NC(=O)Nc4ccc(C(F)(F)F)cc4)ccc3O[C@H]2[C@H](CO)O1 | -68 | nt | 123* | 42 | -2 | -14 | -2
CC(C)NC(=O)N1[C@@H](C#N)[C@H](c2ccc(C#CC3CCCC3)cc2)[C@@H]1CO | -18 | 1 | 100* | 106* | 50 | 0 | 52*
O=C(NC1CCCCC1)N1CC2(C1)[C@H](c1ccccc1)[C@H](CO)N2CC1CC1 | 21 | -3 | nt | nt | nt | nt | nt
C[C@H](CO)N1C[C@H](C)[C@@H](CN(C)C(=O)Cc2ccccn2)Oc2ncc(C#CC3CC3)cc2C1=O | 2 | nt | 104* | 61 | 17 | 10 | 36*
C[C@@H]1CCCCO[C@H](CN(C)C(=O)c2ccccc2)[C@H](C)CN([C@@H](C)CO)C(=O)c2cc(NS(=O)(=O)c3ccc(Cl)cc3)ccc2O1 | -13 | -3 | 67 | nt | nt | nt | nt
O=C(c1cccc(F)c1)N1CCCCN2[C@H](CO)[C@H](c3ccc(-c4cncnc4)cc3)[C@@H]2C1 | -1 | 0 | 75 | nt | nt | nt | nt
C[C@@H]1CN([C@H](C)CO)C(=O)c2cc(NC(=O)CCC(F)(F)F)ccc2O[C@@H](C)CCCCO[C@@H]1CN(C)C(=O)NC1CCCCC1 | -47 | 1 | 22 | nt | nt | nt | nt
C[C@H](CO)N1C[C@H](C)[C@@H](CN(C)C(=O)C2CC2)Oc2cc(C#CCN(C)C)ccc2S1(=O)=O | 12 | -3 | 100* | 107* | 92 | 14 | 15
C[C@@H]1CN([C@H](C)CO)C(=O)c2cc(C#CCc3ccccc3)cnc2O[C@@H]1CN(C)C(=O)C1CCCCC1 | -34 | 0 | 35 | nt | nt | nt | nt
COc1ccc(CN(C)C[C@H]2Oc3c(NC(=O)c4nc5ccccc5s4)cccc3C(=O)N([C@H](C)CO)C[C@@H]2C)cc1 | -17 | -5 | ? | 90 | 74 | 3 | 11
C[C@@H]1CN([C@@H](C)CO)C(=O)Cc2cc(NS(=O)(=O)c3ccc(F)cc3)ccc2O[C@H]1CN(C)S(=O)(=O)c1cccs1 | -66 | -9 | 20 | nt | nt | nt | nt
COCC#Cc1ccc([C@H]2[C@H](CO)N3CCCCN(S(=O)(=O)c4cccc(OC)c4)C[C@@H]23)cc1 | -27 | 0 | 108* | 97* | 39 | 13 | ?
C[C@@H]1CN([C@@H](C)CO)S(=O)(=O)c2ccc(C3=CCCCC3)cc2O[C@@H]1CN(C)C(=O)c1ccccc1 | -29 | -2 | 108* | 84 | 93 | 27 | 70*
C[C@H](CO)N1C[C@H](C)[C@H](CN(C)S(=O)(=O)c2cn(C)cn2)OCCCC[C@H](C)Oc2ccc(NC(=O)c3ccccc3)cc2C1=O | -43 | 4 | -4 | nt | nt | nt | nt
C[C@H](CO)N1C[C@H](C)[C@@H](CN(C)C(=O)c2ccccc2)Oc2cc(C3=CCCC3)ccc2S1(=O)=O | -42 | -2 | 83 | nt | nt | nt | nt
SMILES | Pf Dd2 inh | C diff growth | T cruzi growth-1 | T cruzi growth-2 | T cruzi growth-3 | 3T3 cytotox | NIH3T3 tox 2
C[C@@H]1CN([C@@H](C)CO)C(=O)c2cc(C#Cc3ccccc3)cnc2O[C@@H]1CN(C)C(=O)C1CC1 | -27 | -3 | 50 | nt | nt | nt | nt
C[C@@H]1CN([C@H](C)CO)C(=O)c2cccc(NC(=O)c3nc4ccccc4s3)c2O[C@@H]1CN(C)Cc1ccc(C(=O)O)cc1 | -33 | -1 | 31 | nt | nt | nt | nt
C[C@@H]1CN([C@H](C)CO)C(=O)c2cc(NC(=O)Nc3ccccc3)ccc2O[C@@H](C)CCCCO[C@@H]1CN(C)C(=O)Cc1ccccc1 | -75 | nt | -6 | nt | nt | nt | nt
COc1ccc(S(=O)(=O)N(C)C[C@@H]2Oc3c(NC(=O)Nc4cccc5ccccc45)cccc3C(=O)N([C@H](C)CO)C[C@@H]2C)cc1 | -92* | 3 | 126* | ? | 65 | 33 | 30*
CCC(=O)Nc1ccc2c(c1)C(=O)N(C)[C@@H]1CC[C@H](CC(=O)NCc3ccccc3)O[C@@H]1CO2 | 1 | -6 | 5 | nt | nt | nt | nt
C[C@@H]1CCCCO[C@H](CN(C)Cc2ccncc2)[C@H](C)CN([C@H](C)CO)C(=O)c2cc(NC(=O)C3CCCCC3)ccc2O1 | nt | 3 | 22 | nt | nt | nt | nt
Cc1noc(C)c1S(=O)(=O)N(C)C[C@H]1OCCCC[C@H](C)Oc2ccc(NC(=O)Nc3cccc4ccccc34)cc2C(=O)N([C@@H](C)CO)C[C@@H]1C | -85* | -5 | 100* | 109* | ? | 7 | 54*
